Calls of active or inactive are those of the source. The calls were made as follows: active = hit-call score of the fitted dose curve at least 0.9, where 1 is the maximum; inactive = score below 0.9.

Read-out in the first assay: TIMP metallopeptidase inhibitor 2 (TIMP2), TIMP2 (gene 7077)
Kind of assay: BSK_KF3CT_TIMP2: BioMAP Diversity Plus: KF3CT Assay for TIMP metallopeptidase inhibitor 2 (TIMP2) Biomarker Activity (AID 2283071). The following applies: primary human keratinocytes with fibroblasts; actives raise or lower the signal. The essentials:
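Cells: human keratinocytes co-cultured with foreskin fibroblasts. Treat with chemical, 24 h. Measure TIMP-2 by ELISA; fit curves bidirectionally vs DMSO baseline.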
With `OCc1c[nH]c2ccccc12`, the outcome was inactive.

As to `c1ccc2cc3ccccc3cc2c1`, the outcome was inactive.

In the case of `COc1cc(C(C)C)c2c(c1)S(=O)(=O)N(COc1cc(=O)n3cccc(OCCN4CCCCC4)c3n1)C2=O`, the result was inactive.

For `O=S(=O)(O)CCC(F)(F)C(F)(F)C(F)(F)C(F)(F)C(F)(F)C(F)(F)F`, the result was inactive.

Regarding `Cc1nccn1-c1ccc(Sc2cccc(C3(C(N)=O)CCOCC3)c2)cc1`, the outcome was inactive.

In the case of `CC(C)CC(C)O` (configuration not stated), the outcome was inactive.

Regarding `NC(=O)NN=Cc1ccc([N+](=O)[O-])o1`, the outcome was inactive.

In the case of `c1ccc(C(O[C@@H]2CCCN(CCc3ccc4c(c3)OCO4)C2)c2ccccc2)cc1`, the concentration at half-maximal activity (AC50) is 3970 nM (active).

For the compound `CCCCOC(=O)c1ccccc1`, the outcome was inactive.

For `FC(F)(F)C(F)(F)C(F)(F)C(F)(F)C(F)(F)C(F)(F)I`, the outcome was inactive.

As to `NC(=O)N1c2ccccc2C=Cc2ccccc21`, the result was inactive.

Take `Cc1nc(-c2ccccn2)ncc1C(=O)Nn1cc(C)c2cc(F)ccc21`: the result was inactive.

`O=C(O)[C@H](O)[C@@H](O)C(=O)O`: the result was inactive.

On to `Cc1cccc(O)c1C`, for which the result was inactive.

For the compound `C[Si](C)(C)C(F)(F)C(F)(F)C(F)(F)F`, the outcome was inactive.

In the case of `CCOC(N)=O`, the result was inactive.

For the compound `OC[C@H]1O[C@@H]2O[C@H]3[C@H](O)[C@@H](O)[C@@H](O[C@H]4[C@H](O)[C@@H](O)[C@@H](O[C@H]5[C@H](O)[C@@H](O)[C@@H](O[C@H]6[C@H](O)[C@@H](O)[C@@H](O[C@H]7[C@H](O)[C@@H](O)[C@@H](O[C@H]1[C@H](O)[C@H]2O)O[C@@H]7CO)O[C@@H]6CO)O[C@@H]5CO)O[C@@H]4CO)O[C@@H]3CO`, the result was inactive.

As for `COc1cc2c(c(OC)c1OC)-c1ccc(OC)c(=O)cc1[C@@H](NC(C)=O)CC2`, the outcome was inactive.

As for `OCCC(F)(F)C(F)(F)C(F)(F)C(F)(F)F`, the outcome was inactive.

For `O=C(O)c1cccc(C(=O)O)c1`, the result was inactive.

Consider `CNC(C)=O`, for which the outcome was inactive.

On to `CCCCCCCC1CCC(=O)O1` (configuration not stated), for which the result was inactive.

In the case of `O=C1CN(N=Cc2ccc([N+](=O)[O-])o2)C(=O)N1`, the result was inactive.

For the compound `COS(C)(=O)=O`, the result was inactive.

With `S=P(N1CC1)(N1CC1)N1CC1`, the result was inactive.

On to `C[C@@H](Oc1ccc(CNC(=O)c2cccnc2Oc2ccc3c(c2)OCO3)c(F)c1)C(=O)O`, for which the outcome was inactive.

Regarding `O=c1[nH]cnc2c1ncn2[C@H]1CC[C@@H](CO)O1`, the result was inactive.

Read-out in a further assay: Transforming growth factor beta 1 (TGFb1), TGFB1 (gene 7040)
Kind of assay: BSK_KF3CT_TGFb1: BioMAP Diversity Plus: KF3CT Assay for Transforming growth factor beta 1 (TGFb1) Biomarker Activity (AID 2283072). The following applies: primary human keratinocytes with fibroblasts; actives raise or lower the signal. The essentials:
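Primary human skin cells (keratinocytes, foreskin fibroblasts) were co-cultured, exposed to test chemical and sampled at 24 h. TGF-b1 levels were measured by ELISA and fitted bidirectionally relative to DMSO.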
Turning to `OCc1c[nH]c2ccccc12`, the outcome was inactive.

`c1ccc2cc3ccccc3cc2c1`: the outcome was inactive.

For `COc1cc(C(C)C)c2c(c1)S(=O)(=O)N(COc1cc(=O)n3cccc(OCCN4CCCCC4)c3n1)C2=O`, the result was inactive.

In the case of `Cc1nccn1-c1ccc(Sc2cccc(C3(C(N)=O)CCOCC3)c2)cc1`, the result was inactive.

For the compound `CC(C)CC(C)O` (configuration not stated), the result was inactive.

`NC(=O)NN=Cc1ccc([N+](=O)[O-])o1`: the outcome was inactive.

With `c1ccc(C(O[C@@H]2CCCN(CCc3ccc4c(c3)OCO4)C2)c2ccccc2)cc1`, the result was inactive.

On to `CCCCOC(=O)c1ccccc1`, for which the result was inactive.

In the case of `NC(=O)N1c2ccccc2C=Cc2ccccc21`, the result was inactive.

In the case of `Cc1nc(-c2ccccn2)ncc1C(=O)Nn1cc(C)c2cc(F)ccc21`, the outcome was inactive.

In the case of `O=C(O)[C@H](O)[C@@H](O)C(=O)O`, the result was inactive.

Regarding `Cc1cccc(O)c1C`, the result was inactive.

As to `CCOC(N)=O`, the result was inactive.

As for `OC[C@H]1O[C@@H]2O[C@H]3[C@H](O)[C@@H](O)[C@@H](O[C@H]4[C@H](O)[C@@H](O)[C@@H](O[C@H]5[C@H](O)[C@@H](O)[C@@H](O[C@H]6[C@H](O)[C@@H](O)[C@@H](O[C@H]7[C@H](O)[C@@H](O)[C@@H](O[C@H]1[C@H](O)[C@H]2O)O[C@@H]7CO)O[C@@H]6CO)O[C@@H]5CO)O[C@@H]4CO)O[C@@H]3CO`, the result was inactive.

With `COc1cc2c(c(OC)c1OC)-c1ccc(OC)c(=O)cc1[C@@H](NC(C)=O)CC2`, the outcome was inactive.

On to `O=C(O)c1cccc(C(=O)O)c1`, for which the outcome was inactive.

With `CNC(C)=O`, the result was inactive.

As for `CCCCCCCC1CCC(=O)O1` (configuration not stated), the outcome was inactive.

For `O=C1CN(N=Cc2ccc([N+](=O)[O-])o2)C(=O)N1`, the result was inactive.

Take `COS(C)(=O)=O`: the outcome was inactive.

In the case of `S=P(N1CC1)(N1CC1)N1CC1`, the outcome was inactive.

For the compound `C[C@@H](Oc1ccc(CNC(=O)c2cccnc2Oc2ccc3c(c2)OCO3)c(F)c1)C(=O)O`, the outcome was inactive.

As to `O=c1[nH]cnc2c1ncn2[C@H]1CC[C@@H](CO)O1`, the outcome was inactive.

Read-out in a further assay: C-C motif chemokine 2 (Homo sapiens) (UniProt P13500)
As to the kind of experiment: BSK_KF3CT_MCP1: BioMAP Diversity Plus: KF3CT Assay for Monocyte Chemoattractant Protein 1 (MCP1/CCL2) Biomarker Activity (AID 2283073). The conditions noted are these: primary human keratinocytes with fibroblasts; actives raise or lower the signal. In outline:
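Keratinocytes and foreskin fibroblasts were co-cultured, dosed with chemical, and sampled 24 h later. MCP-1 was quantified by ELISA, and the endpoint was analyzed with bidirectional fitting using DMSO as negative control.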
Regarding `OCc1c[nH]c2ccccc12`, the outcome was inactive.

`c1ccc2cc3ccccc3cc2c1`: the result was inactive.

As for `COc1cc(C(C)C)c2c(c1)S(=O)(=O)N(COc1cc(=O)n3cccc(OCCN4CCCCC4)c3n1)C2=O`, the concentration at half-maximal activity (AC50) is 2780 nM (active).

Consider `O=S(=O)(O)CCC(F)(F)C(F)(F)C(F)(F)C(F)(F)C(F)(F)C(F)(F)F`, for which the outcome was inactive.

Consider `Cc1nccn1-c1ccc(Sc2cccc(C3(C(N)=O)CCOCC3)c2)cc1`, for which the result was inactive.

With `CC(C)CC(C)O` (configuration not stated), the result was inactive.

With `NC(=O)NN=Cc1ccc([N+](=O)[O-])o1`, the outcome was inactive.

With `c1ccc(C(O[C@@H]2CCCN(CCc3ccc4c(c3)OCO4)C2)c2ccccc2)cc1`, the outcome was inactive.

With `CCCCOC(=O)c1ccccc1`, the outcome was inactive.

As for `FC(F)(F)C(F)(F)C(F)(F)C(F)(F)C(F)(F)C(F)(F)I`, the outcome was inactive.

For the compound `NC(=O)N1c2ccccc2C=Cc2ccccc21`, the result was inactive.

Turning to `Cc1nc(-c2ccccn2)ncc1C(=O)Nn1cc(C)c2cc(F)ccc21`, the result was inactive.

As for `O=C(O)[C@H](O)[C@@H](O)C(=O)O`, the outcome was inactive.

Consider `Cc1cccc(O)c1C`, for which the result was inactive.

Take `C[Si](C)(C)C(F)(F)C(F)(F)C(F)(F)F`: the outcome was inactive.

In the case of `CCOC(N)=O`, the result was inactive.

As for `OC[C@H]1O[C@@H]2O[C@H]3[C@H](O)[C@@H](O)[C@@H](O[C@H]4[C@H](O)[C@@H](O)[C@@H](O[C@H]5[C@H](O)[C@@H](O)[C@@H](O[C@H]6[C@H](O)[C@@H](O)[C@@H](O[C@H]7[C@H](O)[C@@H](O)[C@@H](O[C@H]1[C@H](O)[C@H]2O)O[C@@H]7CO)O[C@@H]6CO)O[C@@H]5CO)O[C@@H]4CO)O[C@@H]3CO`, the outcome was inactive.

Take `COc1cc2c(c(OC)c1OC)-c1ccc(OC)c(=O)cc1[C@@H](NC(C)=O)CC2`: the outcome was inactive.

Consider `OCCC(F)(F)C(F)(F)C(F)(F)C(F)(F)F`, for which the result was inactive.

Consider `O=C(O)c1cccc(C(=O)O)c1`, for which the concentration at half-maximal activity (AC50) is 323 nM (active).

As for `CNC(C)=O`, the result was inactive.

For `CCCCCCCC1CCC(=O)O1` (configuration not stated), the outcome was inactive.

Take `O=C1CN(N=Cc2ccc([N+](=O)[O-])o2)C(=O)N1`: the result was inactive.

For the compound `COS(C)(=O)=O`, the result was inactive.

As to `S=P(N1CC1)(N1CC1)N1CC1`, the result was inactive.

As to `C[C@@H](Oc1ccc(CNC(=O)c2cccnc2Oc2ccc3c(c2)OCO3)c(F)c1)C(=O)O`, the result was inactive.

Take `O=c1[nH]cnc2c1ncn2[C@H]1CC[C@@H](CO)O1`: the outcome was inactive.

What is called AC50 is the midpoint of the concentration-response curve, whichever way the signal moves.

Values taken from PubChem BioAssay (EPA / NIEHS).
